# Rab9 promoter act: Rab9 promoter activation | Potency, µM (titrated, usually from 9.22 µM), for inactives: at the top dose activation, negative = inhibition, actives largely listed as activators | actives 2.8% (n = 320,000) | Huh7 Rab9 promoter-luciferase reporter, luminescence, 24 h; note: % of control where 0% means no effect; nearly all actives have a fitted effect of over 60% in size
#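 Cells were plated at 1500 per well in reduced-serum medium with 10% FBS and left 2 h. Compound in DMSO was then added for 24 h at 37 °C. Reporter signal was read by luminescence after 10 min with luciferase detection reagent.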
# SMN2 splice enh: SMN2 splice variant enhancement | HEK293 SMN2-luciferase splicing reporter, luminescence, 30-36 h | Potency, µM (top dose mostly 46.1 µM), for the others: at the top dose activity change, positive = activation, usual class: activators | actives 2.8% (n = 210,000) | AID 1458; note: % of control where 0% means no effect; nearly all actives have a fitted effect of over 55% in size
#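 qHTS luciferase splicing reporter: luminescence rises when SMN2 exon 7 is included in transfected HEK293 cells. Compound exposure lasted 30-36 h at 37C, with 4.5 mM final sodium butyrate as control, followed by a ONE-Glo read.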
# ELG1 repair inh: inhibitors of ELG1-dependent DNA repair in HEK293T cells; Potency, µM (top dose mostly 46.1 µM), for inactives: at the highest dose activity change, negative = inhibition, hits mostly inhibitors; actives 2.3% (n = 330,000); HEK293T ELG1-luciferase reporter, luminescence, 16 h; DNA damage induced by 5-fluorouridine; AID 504467; note: % is set by controls: 0 for no effect and ±100 for the full control effect; nearly all actives have a fitted effect of over 55% in size
#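 HEK293T cells expressing luciferase-tagged ELG1 (2,000/well) received 5-Fluorouridine plus compound or DMSO for 16 hr at 37 °C. Luciferase was read by ONE-Glo luminescence after 30 min at room temperature.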
# ELG1 genotox: genotoxicity induction in ELG1-luciferase HEK293T cells; HEK293T ELG1-luciferase reporter, luminescence, 16 h; Potency, µM (series often up to 46 µM), without a hit: at the top dose activity change, positive = activation, actives largely listed as activators; actives 1.3% (n = 330,000); note: % of control where 0% means no effect; nearly all actives have a fitted effect of over 60% in size
#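 HEK293T cells expressing luciferase-tagged ELG1 were exposed to compound or DMSO vehicle for 16 hr at 37 °C and 5% CO2. Luciferase activity was then measured with ONE-Glo after 30 min at room temperature.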
# FLuc modulator: counter-screen for miR-21 project: firefly luciferase inhibitors or activators | purified FLuc, Km substrates, luminescence inhibition | P08659 | Potency, µM (top dose mostly 57.5 µM), inactives show at the top dose activity change, negative = inhibition, hits mostly inhibitors | actives 6.9% (n = 360,000);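 note: plate controls were vehicle for no effect and reference inhibitor for full effect; nearly all actives have a fitted effect of over 55% in size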
# Target sequence (P08659 whole entry, looked up): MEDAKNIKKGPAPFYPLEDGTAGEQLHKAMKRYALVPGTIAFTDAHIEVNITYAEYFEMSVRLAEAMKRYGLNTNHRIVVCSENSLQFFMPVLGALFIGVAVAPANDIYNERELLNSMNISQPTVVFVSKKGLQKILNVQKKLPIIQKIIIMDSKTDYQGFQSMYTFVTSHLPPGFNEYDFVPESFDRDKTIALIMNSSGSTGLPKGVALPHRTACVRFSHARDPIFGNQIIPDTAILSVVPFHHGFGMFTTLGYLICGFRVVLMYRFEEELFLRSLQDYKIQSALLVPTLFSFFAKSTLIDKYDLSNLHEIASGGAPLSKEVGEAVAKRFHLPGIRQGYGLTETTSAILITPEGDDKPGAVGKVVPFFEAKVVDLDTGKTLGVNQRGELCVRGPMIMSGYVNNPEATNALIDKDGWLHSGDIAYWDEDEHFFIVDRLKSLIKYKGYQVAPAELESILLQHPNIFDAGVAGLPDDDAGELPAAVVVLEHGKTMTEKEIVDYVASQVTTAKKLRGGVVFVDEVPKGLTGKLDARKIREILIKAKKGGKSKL
#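 Purified P. pyralis luciferase (10nM final) with 10uM D-luciferin and 10uM ATP (Km levels) in 50mM Tris acetate pH 7.5, 10mM Mg acetate, 0.01% Tween-20, 0.05% BSA; qHTS 6-point titration, ~60 µM downward; luminescence read.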
# NPC1 promoter act: activators of NPC1 promoter; AID 485313; actives 2.4% (n = 320,000); Potency, µM (doses to about 9.22 µM), for inactives: at the highest dose activation, usual class: activators; Huh7 NPC1 promoter luciferase reporter, 24 h; note: % of control where 0% means no effect; nearly all actives have a fitted effect of over 60% in size
#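 Compounds in DMSO were transferred onto Huh7 NPC1-luciferase reporter cells pre-incubated 2 h; after 24 h at 37 °C, Amplite reagent was dispensed and luminescence recorded 10 min later.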
# Starred values were filed as active, the others as inactive; ? = inconclusive; / = no result shown; [ ] = dose if it differs, or a comment. Hits are enriched below; roughly 9.2% of the tested compounds scored in any of these assays. Calls come from the whole dose curve; as a rule, active = well fitted curve in the direction sought with a large enough effect; inconclusive = small, poorly fitted or top-dose-only effect, or another doubt; inactive = no such curve, though single readings can be large; an effect the other way counts as inactive or inconclusive. Potency is the fitted concentration of half-maximal effect.
SMILES,Rab9 promoter act,SMN2 splice enh,ELG1 repair inh,ELG1 genotox,FLuc modulator,NPC1 promoter act
Cc1c(C(=O)N2CCC(C)CC2)c(S(=O)(=O)N2CCN(c3ccc(Cl)cc3)CC2)c(C)n1C,/,/,/,/,-10%,/
CC(=O)Nc1ccc(NC(=O)C/C(C)=N/NC(=O)c2cccc3ccccc23)cc1,-6%,/,8%,1%,15µM*,-11%
Cc1ccc(C(=O)N/C(=C\c2ccco2)C(=O)N2CCOCC2)cc1C,0%,/,21µM*,-6%,-2%,10%
COc1ccc2c(c1)c1c(c(=O)n(-c3ccc(C)cc3)c(=O)n1CC(=O)Nc1cc(C)ccc1C)n2C,/,/,/,/,-5%,/
COc1ccc(C(=O)COC(=O)CCCC(=O)Nc2ccc(C(C)=O)cc2)cc1,/,9%,/,/,5.4µM*,/
COc1ccc(NC(=O)C2CCCN(c3nnc(C)c4c(C)n(-c5ccccc5)nc34)C2)cc1Cl (stereo not drawn),/,/,/,/,-12%,/
COC(=O)C1=C(C)NC(C)=C(C(=O)OCC2CCCO2)C1c1ccc(Cl)c([N+](=O)[O-])c1 (stereo not drawn),-7%,/,10µM*,-20%,3%,-1%
O=C(N/C(=C/c1cccc(Br)c1)c1nc(=S)[nH][nH]1)c1ccccc1,7%,3%,?,12%,6.7µM*,-1%
N#CCCCSc1nnc(CSc2nc3ccccc3s2)n1-c1ccccc1,4%,-24%,?,-11%,4%,1%
CC1CCN(CC(=O)Nc2cccc(Cl)c2)CC1,-5%,-5%,3%,-3%,-2%,-1%
COc1cccc(N2CCN(C(=O)c3cccc(NC(=O)c4nsc5ccccc45)c3)CC2)c1,/,/,/,/,1.9µM*,/
O=C(NC(=S)Nc1ccc2ncccc2c1)c1ccccc1,2.2µM*,?,?,?,?,2.8µM*
O=C(/C=C/C=C/c1ccc2c(c1)OCO2)N1CCCCC1,2.5µM*,14µM*,?,12µM*,8.5µM*,2.5µM*
O=C(c1[nH]nc2c1CCc1ccccc1-2)N1CCN(Cc2ccc3c(c2)OCO3)CC1,-41%,/,9.2µM*,-5%[9.26 µM],12%,-10%
CCOC(=O)N1CCN(C(=O)CSc2nnc(-c3cc(OC)cc(OC)c3)o2)CC1,0%,?,?,-20%,2%,0%
CC(=O)Nc1cccc(C(=O)N/N=C/c2cccnc2)c1,11%,4%,30%,9%,?,2%
Cn1c(N/N=C/c2cc3ccccc3nc2Cl)nc2ccccc21,0.45µM*,2.2µM*,?,?,0.027µM*,1µM*
O=C(CCCn1c(=S)[nH]c2cc3c(cc2c1=O)OCO3)NCc1cccc(Cl)c1,1%,/,0%,-1%,4%,-4%
CCOC(=O)c1sc(NC(=O)c2ccncc2)c(C#N)c1C,-9%,-75%,21µM*,-4%,11µM*,-1%
Cc1nc(-c2ccc(NC(=O)c3ccc(Br)o3)cc2)cs1,0.79µM*,/,?,2.9µM*,1.5µM*,1.8µM*
CSc1nnc(NC(=O)c2ccc(C)c(S(=O)(=O)N3CCOCC3)c2)s1,6%,11µM*,?,?,?,26%
CCOC(=O)c1sc(NC(=O)C(OC(C)=O)c2ccccc2)nc1C (stereo not drawn),5%,35µM*,?,10%,0%,-3%
COc1ccc(/C=N/NS(=O)(=O)c2ccccc2)cc1OC,-4%,/,18µM*,-3%,-1%,-3%
Cc1ccc(C(=O)NNC(=O)Cn2nnc3ccccc32)cc1,12%,/,?,12%,2%,-2%
CC1CC(=O)Nc2ccccc2N1C(=O)COc1cc(Cl)ccc1Cl (stereo not drawn),-1%,/,-3%,1%,0%,-3%
Cc1csc2ncc(C(=O)NCCc3ccccc3)c(=O)n12,?,?,?,21µM*,?,?
COc1cccc(C(=O)O/N=C(\N)c2ccncc2)c1,-1%,12%,?,?,1.3µM*,?
COc1cccc(-c2ccc(SCC(=O)NC3CCCCC3)nn2)c1,12%,/,-20%,-3%,15µM*,0%
COc1cc(OC)cc(C(=O)NCCNc2nc3cc(C)cc(C)c3cc2C#N)c1,-2%,/,16µM*,-8%,-1%,-2%

# Screening data deposited in PubChem by National Center for Advancing Translational Sciences (NCATS).
